PP1 inh: PP1-alpha phosphatase inhibitors, primary screen, counter-screen for PP5 inhibitor project, biochemical, fluorescence, OMFP substrate, single point. inhibition, % at 6.7 µM. 320,000 compounds, 0.9% hits. purified PP1alpha;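 active = inhibition above the mean inhibition of all tested compounds plus 3 SD, computed separately for each screening campaign, cut at about 15% in these data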
Target sequence (P62136 whole entry, looked up): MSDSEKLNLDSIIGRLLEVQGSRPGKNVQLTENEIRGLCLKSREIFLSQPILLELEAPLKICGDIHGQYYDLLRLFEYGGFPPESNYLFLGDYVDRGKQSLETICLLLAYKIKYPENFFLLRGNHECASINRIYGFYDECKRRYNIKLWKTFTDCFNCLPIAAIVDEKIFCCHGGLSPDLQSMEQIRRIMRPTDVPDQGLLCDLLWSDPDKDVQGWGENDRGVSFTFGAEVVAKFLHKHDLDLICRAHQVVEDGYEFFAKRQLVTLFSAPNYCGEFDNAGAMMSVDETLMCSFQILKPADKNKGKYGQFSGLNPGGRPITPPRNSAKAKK
Rpn11 inh: Rpn11 (PSMD14) deubiquitinase inhibitors, primary screen, biochemical, fluorescence polarization, uHTS; 26S proteasome non-ATPase regulatory subunit 14 (Homo sapiens), O00487; human 26S proteasome, Ub4-pepOG fluorescence polarization; 20S core pre-blocked with epoxomicin; inhibition, % at 20 µM; 360,000 compounds, 0.59% hits; AID 588493, 2011;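 active = inhibition at 20 µM, scaled to each plate's controls, above about 33%, limit read from the data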
NadD block: inhibitors of S. aureus NadD, primary screen, biochemical, colorimetric, uHTS; Nicotinate-nucleotide adenylyltransferase NadD (Staphylococcus aureus N315); AID 602399, 2012; inhibition, % at 20 µM; purified NadD enzyme, colorimetric absorbance read-out; 360,000 compounds, 0.78% hits; in the data active = inhibition above about 26%
PP5 inh: PP5 phosphatase inhibitors, primary screen, biochemical, fluorescence. Serine/threonine-protein phosphatase 5 (Homo sapiens), P53041. purified PP5c, OMFP substrate fluorescence. inhibition, % at 6.7 µM. 320,000 compounds, 0.18% hits;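 active = inhibition above the campaign's mean inhibition across all tested compounds plus 3 SD, cut at about 9.5% in these data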
PREPL inh: PREPL enzyme inhibitors, primary screen, biochemical, fluorescence polarization. inhibition, % at 5.96 µM. 320,000 compounds, 0.68% hits. recombinant PREPL, fluorescence polarization activity-based probe. Prolyl endopeptidase-like (Homo sapiens), Q4J6C6; in the data active = inhibition above about 43%
PP1 inh confirm: PP1 phosphatase inhibitors, confirmation, biochemical, fluorescence, OMFP substrate, triplicate; AID 2358, 2010; inhibition, % at 6.7 µM; purified PP1alpha; shares compounds with PP1 inh; 1,900 compounds, 52% hits;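 active = mean PP1 inhibition above a set limit taken from the earlier primary screen, cut at about 15% in these data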
PP5 inh counter: PP5 phosphatase inhibition by PP1 hits, confirmation, counter-screen for PP1 inhibitor project, biochemical, fluorescence, triplicate; purified PP5c, OMFP fluorescence; shares compounds with PP1 inh; inhibition, % at 6.7 µM; 1,900 compounds, 4% hits;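 active = mean PP5 inhibition over triplicate wells above about 9.5% taken from the earlier PP1 screen, limit read from the data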
Numbers stand for hits. This is a sample that favours compounds with a hit; in the whole collection about 2.4% have one here.

CCCCC[C@@H](C)N1C[C@H](COCc2ccccc2)Oc2cc(N3CCC[C@@H]3COC)ccc2S1(=O)=O was read as NadD block inactive.
`O=C1NC(Cc2ccccc2)c2nc3ccccc3c(=O)n2-c2cc(Cl)ccc21` (centres undefined) gave PP1 inh inactive, PP5 inh inactive and PREPL inh inactive.
`Cc1ccccc1NC(=O)CN1C(=O)N/C(=C\c2ccccc2OCc2ccc(C(=O)O)cc2)C1=O` gave PP1 inh 18.1, Rpn11 inh inactive, NadD block inactive, PP5 inh inactive, PREPL inh inactive, PP1 inh confirm 16.3 and PP5 inh counter inactive.
`CC[n+]1c(/C=C/N(C)c2ccccc2)n(-c2ccccc2)c2ccc(-c3nc4ccccc4s3)cc21` gave PP1 inh 36, Rpn11 inh inactive, NadD block 32, PP5 inh inactive, PREPL inh inactive, PP1 inh confirm inactive and PP5 inh counter inactive.
O=C(COC(=O)c1n[nH]c(=O)c2ccccc12)NC1CCCCC1 was read as PP1 inh inactive, Rpn11 inh inactive, NadD block inactive, PP5 inh inactive and PREPL inh inactive.
`Cn1c(=O)oc2cc(S(=O)(=O)Nc3cccc(C(=O)O)c3)ccc21` gave PP1 inh 42, Rpn11 inh inactive, NadD block inactive, PP5 inh inactive, PREPL inh inactive, PP1 inh confirm inactive and PP5 inh counter inactive.
`O=C(COC(=O)C1CC(=O)N(Cc2ccccc2)C1)Nc1cccc([N+](=O)[O-])c1` (centres undefined) gave Rpn11 inh inactive, NadD block inactive and PREPL inh inactive.
Screening CCCCCCN1C[C@H](n2cc(C3CC3)nn2)[C@@H](O)C[C@@H]1c1ccc(Cl)cc1 returned Rpn11 inh inactive and NadD block inactive.
Screening CCC/C=C/c1ccc(CN2C(CC(C)C)C(=O)N(Cc3cn(Cc4ccco4)nn3)CCS2(=O)=O)cc1 (centres undefined) returned Rpn11 inh inactive and NadD block inactive.
`COc1ccc(NC(=O)COc2ccc(/C=N/NC(=O)c3cccnc3)cc2OC)cc1` gave PP1 inh inactive, Rpn11 inh inactive, NadD block inactive, PP5 inh inactive and PREPL inh inactive.
Cc1ccc(-c2cc(C(=O)O)c3cc(Br)ccc3n2)o1 was read as PP1 inh inactive, Rpn11 inh inactive, NadD block inactive, PP5 inh inactive and PREPL inh inactive.
Screening COc1ccc(/C=N/N2C(=O)CSC2=S)cc1Br returned PP1 inh 25.1, NadD block inactive, PP5 inh inactive, PREPL inh inactive, PP1 inh confirm 22.1 and PP5 inh counter inactive.
Screening O=S(=O)(Nc1nc2ccccc2nc1Nc1cccc(S(=O)(=O)N2CCCCC2)c1)c1ccccc1 returned PP1 inh 25, Rpn11 inh inactive, NadD block inactive, PP5 inh 9.8, PREPL inh inactive, PP1 inh confirm 20 and PP5 inh counter inactive.
`COc1cc(/C=C2\SC(=S)N(CC(=O)O)C2=O)ccc1OC(=O)c1ccco1` gave PP1 inh inactive, Rpn11 inh inactive, NadD block inactive, PP5 inh inactive and PREPL inh inactive.
For CC(=O)C1=C(O)C(=O)N(CCc2c[nH]c3ccccc23)C1c1ccc(C)cc1 (centres undefined) the results were PP1 inh 25.7, Rpn11 inh inactive, NadD block inactive, PP5 inh inactive, PREPL inh inactive, PP1 inh confirm 23.1 and PP5 inh counter inactive.
Screening CCN1/C(=C/C=C/c2sc3ccccc3[n+]2CC)Sc2ccccc21 returned PP1 inh 17.7, NadD block inactive, PP5 inh inactive, PREPL inh inactive, PP1 inh confirm inactive and PP5 inh counter inactive.
`Cc1cccc(NC(=O)CNC(=O)COc2ccc(-c3ccc(C#N)cc3)cc2)c1C` gave PP1 inh 20, Rpn11 inh inactive, NadD block inactive, PP5 inh inactive, PREPL inh inactive, PP1 inh confirm 18 and PP5 inh counter inactive.
CCCCN1CC(C)(C)[C@H](CC(=O)NC)C1=O was read as Rpn11 inh inactive and NadD block inactive.
Screening CSc1nsc2nc(=O)c(/C=C3\C(C)=Nc4ccc(C)cc43)c(N)n12 returned PP1 inh inactive, Rpn11 inh inactive, NadD block inactive, PP5 inh inactive and PREPL inh inactive.
Cn1cccc1C(=O)Nc1nc(-c2ccccn2)cs1 was read as PP1 inh 32.5, Rpn11 inh inactive, NadD block inactive, PP5 inh inactive, PREPL inh inactive, PP1 inh confirm 41.4 and PP5 inh counter inactive.
For COC(=O)CCC(=O)OC1(C)C(=O)C=C2C=C(C3CC3)N(c3ccc(CO)cc3)C=C2C1=O (centres undefined) the results were PP1 inh 19, PP5 inh inactive, PREPL inh inactive, PP1 inh confirm 20 and PP5 inh counter 9.9.
C[C@@H]1C[C@H]2[C@@H]3CCC4=CC(=O)C=C[C@]4(C)[C@@]3(Cl)[C@@H](O)C[C@]2(C)[C@@]1(OC(=O)c1ccco1)C(=O)CCl was read as PP1 inh 23, Rpn11 inh inactive, NadD block inactive, PP5 inh inactive, PREPL inh inactive, PP1 inh confirm 27 and PP5 inh counter inactive.
For O=S(=O)(Nc1ccc2ccccc2n1)c1ccccc1 the results were PP1 inh inactive, Rpn11 inh inactive, NadD block inactive, PP5 inh inactive and PREPL inh inactive.
For COc1cccc(-n2nnc3c(=O)n(Cc4ccc(F)cc4)cnc32)c1 the results were PP1 inh 40, Rpn11 inh inactive, NadD block inactive, PP5 inh inactive, PREPL inh inactive, PP1 inh confirm inactive and PP5 inh counter inactive.
Screening COc1cc(/C=C2\SC(=S)N(NS(=O)(=O)c3ccc(C)cc3)C2=O)cc(OC)c1OC returned PP1 inh inactive, Rpn11 inh inactive, NadD block inactive, PP5 inh inactive and PREPL inh inactive.
